Experimental data as given in PubChem BioAssay (NCATS).
Results filed as inconclusive are left out. Where a call stands in place of a potency, no number is given. Values without a mark were called inactive. The source made the active and inactive calls. Calls come from the whole dose curve; as a rule, active = well fitted curve in the direction sought with a large enough effect; inconclusive = small, poorly fitted or top-dose-only effect, or another doubt; inactive = no such curve, though single readings can be large; an effect the other way counts as inactive or inconclusive.

Columns and labels:
[1] = tested on: CRL-7250; assay: Cytotoxic Profiling of Annotated Libraries Using Quantitative High-Throughput Screening (AID 1296008); conditions: Five cell lines viability, CellTiter-Glo ATP luminescence, 48-72 h; max response: hits give low values; note: nearly all actives have a fitted effect of over 60% in size; note: potency is the fitted concentration of half-maximal effect
How it was run: (§1)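 Cytotoxicity was measured as CellTiter-Glo ATP luminescence, read after 10 min at room temperature. Compound treatment of the cells lasted 48 or 72 hr at 37 degrees Celsius in a qHTS format.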

[2] = tested on: HEK293; assay: as above; conditions: Five cell lines viability, CellTiter-Glo ATP luminescence, 48-72 h; max response: hits give low values
How it was run: as §1

[3] = tested on: HaCat; assay: as above; conditions: Five cell lines viability, CellTiter-Glo ATP luminescence, 48-72 h; max response: hits give low values
How it was run: as §1

[4] = tested on: KB-3-1; assay: as above; conditions: Five cell lines viability, CellTiter-Glo ATP luminescence, 48-72 h; max response: hits give low values
How it was run: as §1

[5] = tested on: NIH3T3; assay: as above; conditions: Five cell lines viability, CellTiter-Glo ATP luminescence, 48-72 h; max response: hits give low values
How it was run: as §1

[6] = tested on: HACAT; assay: qHTS assay to identify novel small-molecules to repurpose for Merkel cell carcinoma treatment (AID 1296009); conditions: MCC and control cell lines, CellTiter-Glo viability, 72 h; at 44.8 µM (top of the series) unless noted; note: nearly all actives have a fitted effect of over 60% in size
How it was run: (§2)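 Cell viability, measured as CellTiter-Glo luminescence, was normalized between DMSO and no-cell wells. The cells had been exposed to 8- or 11-point compound dilutions for 72 hr at 37 degree celsius.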

[7] = tested on: NIH3T3; assay: as above; conditions: MCC and control cell lines, CellTiter-Glo viability, 72 h; at 44.8 µM (top of the series) unless noted
How it was run: as §2

[8] = tested on: C33A; assay: Primary qHTS to identify gynecologic anti-cancer compounds using libraries of approved drugs and bioactive compounds (AID 1345084); conditions: Gynecologic cancer cell panel viability, ATPlite luminescence, 48 h; series mostly up to 57.5 µM; note: nearly all actives have a fitted effect of over 55% in size
How it was run: (§3)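 Measured: luminescence after ATPlite addition (15 min, RT). Exposure: 48 h, 37 C, 5% CO2.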

[9] = tested on: CAOV3; assay: as above; conditions: Gynecologic cancer cell panel viability, ATPlite luminescence, 48 h; series mostly up to 57.5 µM
How it was run: as §3

[10] = tested on: CASKI; assay: as above; conditions: Gynecologic cancer cell panel viability, ATPlite luminescence, 48 h; series mostly up to 57.5 µM
How it was run: as §3

[11] = tested on: Es-2; assay: as above; conditions: Gynecologic cancer cell panel viability, ATPlite luminescence, 48 h; series mostly up to 57.5 µM
How it was run: as §3

[12] = tested on: HeLa; assay: as above; conditions: Gynecologic cancer cell panel viability, ATPlite luminescence, 48 h; series mostly up to 57.5 µM
How it was run: as §3

[13] = tested on: Hek293T; assay: as above; conditions: Gynecologic cancer cell panel viability, ATPlite luminescence, 48 h, control line for the selectivity index; series mostly up to 57.5 µM
How it was run: as §3

[14] = tested on: JEG-3; assay: as above; conditions: Gynecologic cancer cell panel viability, ATPlite luminescence, 48 h; series mostly up to 57.5 µM
How it was run: as §3

[15] = tested on: OV90; assay: as above; conditions: Gynecologic cancer cell panel viability, ATPlite luminescence, 48 h; series mostly up to 57.5 µM
How it was run: as §3

[16] = tested on: PA-1; assay: as above; conditions: Gynecologic cancer cell panel viability, ATPlite luminescence, 48 h; series mostly up to 57.5 µM
How it was run: as §3

For CC(=O)/C=C/C1(O)C(C)=CC(=O)CC1(C)C (stereo unspecified), the max response [1] was -1.97%, the max response [2] was -3.4% and the outcome [3] was “inactive”. The max response [4] was -2.68%, the outcome [5] was “inactive” and the outcome [6] was “inactive”. The outcome [7] was “inactive”, the Potency [8] was “inactive” and the Potency [9] was “inactive”. The outcome [10] was “inactive”, the Potency [11] was “inactive” and the Potency [12] was “inactive”. For the same molecule, the Potency [13] was “inactive”, the Potency [14] was “inactive” and the Potency [15] was “inactive”. The Potency [16] was “inactive”.

With C=C[C@]1(C)C[C@@H](OC(=O)CSC2C[C@H]3CC[C@@H](C2)N3C)[C@]2(C)[C@H](C)CC[C@]3(CCC(=O)[C@H]32)[C@@H](C)[C@@H]1O (stereo partly specified) the max response [1] was -0.484%, the Potency [2] was 1460 nM (active) and the outcome [3] was “inactive”. For the same molecule, the max response [4] was -17.7%, the outcome [5] was “inactive” and the outcome [6] was “inactive”. The outcome [7] was “inactive”, the Potency [8] was “inactive” and the Potency [9] was “inactive”. The outcome [10] was “inactive”, the Potency [11] was “inactive” and the Potency [12] was “inactive”. The Potency [13] was “inactive”, the Potency [14] was “inactive” and the Potency [15] was “inactive”. For the same molecule, the Potency [16] was “inactive”.

For C[C@]1(O)CC[C@@H]2C(C(=O)O)=CO[C@@H](O[C@@H]3O[C@H](COC(=O)/C=C/c4ccc(O)c(O)c4)[C@@H](O)[C@H](O)[C@H]3O)[C@@H]21, the outcome [1] was “inactive”, the max response [2] was 0.933% and the outcome [3] was “inactive”. For the same molecule, the max response [4] was 9.19%, the outcome [5] was “inactive” and the outcome [6] was “inactive [at 17.4 µM]”. The outcome [7] was “inactive [at 17.4 µM]”, the Potency [8] was “inactive” and the Potency [9] was “inactive”. The outcome [10] was “inactive”, the Potency [11] was “inactive” and the Potency [12] was “inactive”. The Potency [13] was “inactive”, the Potency [14] was “inactive” and the Potency [15] was “inactive”. For the same molecule, the Potency [16] was “inactive”.

In the case of COc1cc(Nc2nc3ccccc3nc2NS(=O)(=O)c2cccc(NC(=O)c3ccc(C)c(OC)c3)c2)cc(OC)c1, the max response [1] is reported as -4.07%, the max response [2] is reported as -14.5% and the outcome [3] is reported as “inactive”. The max response [4] was -12.1%, the outcome [5] was “inactive” and the outcome [6] was “inactive”. The outcome [7] was “inactive”, the Potency [8] was “inactive” and the Potency [9] was “inactive”. For the same molecule, the outcome [10] was “inactive”, the Potency [11] was “inactive” and the Potency [12] was “inactive”. For the same molecule, the Potency [13] was “inactive”, the Potency [14] was “inactive” and the Potency [15] was “inactive”. The Potency [16] was “inactive”.

In the case of CC(=O)O[C@@H]1[C@H](O[C@@H]2OC[C@](O)(CO)[C@H]2O)[C@@H](O[C@@H]2O[C@@H](C)[C@H](O)[C@@H](O[C@@H]3O[C@H](CO)[C@@H](O)[C@H](O)[C@H]3O)[C@H]2O)[C@H](OC(=O)[C@]23CCC(C)(C)C[C@H]2C2=CCC4[C@@]5(C)C[C@H](O)[C@H](O[C@@H]6O[C@H](C(=O)O)[C@@H](O)[C@H](O)[C@H]6O)[C@@](C)(C(=O)O)C5CC[C@@]4(C)[C@]2(C)CC3)O[C@@H]1C (stereo partly specified), the max response [1] is reported as -6.6%, the max response [2] is reported as -7.53% and the outcome [3] is reported as “inactive”. For the same molecule, the max response [4] was 3.25%, the outcome [5] was “inactive” and the outcome [6] was “inactive [at 9.27 µM]”. For the same molecule, the outcome [7] was “inactive [at 9.27 µM]”, the activity change, negative = cytotoxicity [8] was -1.36% [at 6.55 µM] and the activity change, negative = cytotoxicity [9] was 22.8% [at 6.55 µM]. It also gave an activity change, negative = cytotoxicity [10] of 2.72% [at 6.55 µM], an activity change, negative = cytotoxicity [11] of 1.19% [at 6.55 µM] and an activity change, negative = cytotoxicity [12] of -1.07% [at 6.55 µM]. The activity change, negative = cytotoxicity [13] was 4.41% [at 6.55 µM], the activity change, negative = cytotoxicity [14] was -1.98% [at 6.55 µM] and the activity change, negative = cytotoxicity [15] was 0.0108% [at 6.55 µM]. For the same molecule, the activity change, negative = cytotoxicity [16] was 3.28% [at 6.55 µM].

In the case of CC(=O)/C=C/C1C(C)CC(O[C@@H]2O[C@H](CO)[C@@H](O)[C@H](O)[C@H]2O)CC1(C)C (stereo partly specified), the outcome [1] is reported as “inactive”, the max response [2] is reported as 3.69% and the outcome [3] is reported as “inactive”. The outcome [4] was “inactive”, the outcome [5] was “inactive” and the outcome [6] was “inactive”. The outcome [7] was “inactive”, the Potency [8] was “inactive” and the Potency [9] was “inactive”. For the same molecule, the outcome [10] was “inactive”, the Potency [11] was “inactive” and the Potency [12] was “inactive”. The Potency [13] was “inactive”, the Potency [14] was “inactive” and the Potency [15] was “inactive”. The Potency [16] was “inactive”.

In the case of Cc1sc(C)c(C(=O)NC2(c3ccc(C(=O)O)cc3)CC2)c1Cc1ccc(C(F)(F)F)cc1, the max response [1] is reported as -2.74%, the max response [2] is reported as -5.46% and the outcome [3] is reported as “inactive”. The max response [4] was 8.32%, the outcome [5] was “inactive” and the outcome [6] was “inactive”. For the same molecule, the outcome [7] was “inactive”, the Potency [8] was “inactive” and the Potency [9] was “inactive”. For the same molecule, the outcome [10] was “inactive”, the Potency [11] was “inactive” and the Potency [12] was “inactive”. For the same molecule, the Potency [13] was “inactive”, the Potency [14] was “inactive” and the Potency [15] was “inactive”. For the same molecule, the Potency [16] was “inactive”.

C=C(C)C1CCC2(C(=O)OC3OC(COC4OC(CO)C(O)C(O)C4O)C(OC4OC(C)C(O)C(O)C4O)C(O)C3O)CCC3(C(=O)O)C(CCC4C5(C)CCC(=O)C(C)(C)C5CCC43C)C12 (stereo unspecified) was tested, and the max response [1] was -1.47%, the max response [2] was -21.3% and the outcome [3] was “inactive”. The max response [4] was 1.44%, the outcome [5] was “inactive” and the outcome [6] was “inactive [at 9.27 µM]”. For the same molecule, the outcome [7] was “inactive [at 9.27 µM]”, the activity change, negative = cytotoxicity [8] was 2.12% [at 11.6 µM] and the activity change, negative = cytotoxicity [9] was 1.66% [at 11.6 µM]. For the same molecule, the activity change, negative = cytotoxicity [10] was -3.34% [at 11.6 µM], the activity change, negative = cytotoxicity [11] was -14% [at 11.6 µM] and the activity change, negative = cytotoxicity [12] was 1.62% [at 11.6 µM]. The activity change, negative = cytotoxicity [13] was 0.77% [at 11.6 µM], the activity change, negative = cytotoxicity [14] was -1.16% [at 11.6 µM] and the activity change, negative = cytotoxicity [15] was -0.071% [at 11.6 µM]. For the same molecule, the activity change, negative = cytotoxicity [16] was 8.9% [at 11.6 µM].

With C=C1C(=O)O[C@@H]2CC(C)=C([C@@H](C)CCCOC(C)=O)[C@@H](O)[C@H]12 the max response [1] was 0.455%, the max response [2] was 1.32% and the outcome [3] was “inactive”. For the same molecule, the max response [4] was 6.41%, the outcome [5] was “inactive” and the outcome [6] was “inactive”. For the same molecule, the outcome [7] was “inactive”, the Potency [8] was “inactive” and the Potency [9] was “inactive”. The outcome [10] was “inactive”, the Potency [11] was “inactive” and the Potency [12] was “inactive”. For the same molecule, the Potency [13] was “inactive”, the Potency [14] was “inactive” and the Potency [15] was “inactive”. The Potency [16] was “inactive”.

In the case of CC(O)C(O)/C=C/C=C/C(=O)O[C@@H]1C=C(C(=O)O)[C@](O)(CO)[C@@]2(C)CCCC(C)(C)[C@H]12 (stereo partly specified), the max response [1] is reported as -15.6%, the max response [2] is reported as -10.2% and the outcome [3] is reported as “inactive”. The max response [4] was 4.17%, the outcome [5] was “inactive” and the outcome [6] was “inactive [at 17.4 µM]”. For the same molecule, the outcome [7] was “inactive [at 17.4 µM]”, the Potency [8] was “inactive” and the Potency [9] was “inactive”. The outcome [10] was “inactive”, the Potency [11] was “inactive” and the Potency [12] was “inactive”. The Potency [13] was “inactive”, the Potency [14] was “inactive” and the Potency [15] was “inactive”. For the same molecule, the Potency [16] was “inactive”.

In the case of CC1(C)CC2C(O)C3=C(CC(C)(O)C2C1)C(=O)OC3 (stereo unspecified), the outcome [1] is reported as “inactive”, the max response [2] is reported as -1.51% and the outcome [3] is reported as “inactive”. For the same molecule, the outcome [4] was “inactive”, the outcome [5] was “inactive” and the outcome [6] was “inactive”. The outcome [7] was “inactive”, the Potency [8] was “inactive” and the Potency [9] was “inactive”. The outcome [10] was “inactive”, the Potency [11] was “inactive” and the Potency [12] was “inactive”. For the same molecule, the Potency [13] was “inactive”, the Potency [14] was “inactive” and the Potency [15] was “inactive”. The Potency [16] was “inactive”.
